Compound activity as filed in PubChem BioAssay.
Mcl1-Bid inh: Mcl-1/Bid interaction inhibition; inhibition, % at 21.7 µM; TR-FRET Mcl-1/Bid-Dy647 peptide binding, 1536-well; AID 1021; 220,000 tested, 0.97% active;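 active = compounds that cut the binding signal by more than half at the single screening dose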;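 also: His-tagged Mcl-1 with europium anti-His antibody binding Bid BH3 peptide; 0% = Mcl-1 plus peptide wells and 100% = peptide-only wells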
NCF1 inh: blocks human p47phox regulatory protein of NADPH oxidases; p47phox/p22phox peptide binding, fluorescence polarization, 2 h; 220,000 tested, 0.53% active; inhibition, % at 24.7 µM; AID 1274; P14598;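 active = inhibition above about 30%, limit read from the data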;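 also: 0% = p47phox with labelled peptide and 100% = labelled peptide alone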
Target sequence (P14598 whole entry, looked up): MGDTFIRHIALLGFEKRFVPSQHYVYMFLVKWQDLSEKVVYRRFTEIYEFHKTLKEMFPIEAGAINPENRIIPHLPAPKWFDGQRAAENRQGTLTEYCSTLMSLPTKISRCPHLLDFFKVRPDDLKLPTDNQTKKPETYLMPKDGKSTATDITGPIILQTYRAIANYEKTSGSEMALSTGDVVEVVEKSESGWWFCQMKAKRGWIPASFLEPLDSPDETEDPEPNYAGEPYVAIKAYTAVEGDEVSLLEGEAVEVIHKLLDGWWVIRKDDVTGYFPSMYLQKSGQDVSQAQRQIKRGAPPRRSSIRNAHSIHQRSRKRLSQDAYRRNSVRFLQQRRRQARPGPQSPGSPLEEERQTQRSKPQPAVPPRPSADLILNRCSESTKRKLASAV
Mcl-1 Bim block: human Bim-Mcl-1 interaction inhibition. Bead-based flow cytometry, Bim peptide-Mcl-1 binding. inhibition, % at 10 µM. 190,000 tested, 0.1% active. AID 1009; in the data active = inhibition above about 40%;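 also: 0% = no compound tracer wells and 100% = peptide blocker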
Mcl1-Noxa inh: disrupts binding of human Mcl-1 to Noxa peptide; TR-FRET Mcl-1/Noxa peptide binding, 2 h; 220,000 tested, 1.5% active; inhibition, % at 21.7 µM; Q07820;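 active = compounds that cut the protein-peptide binding signal by more than 50% relative to plate controls in a single-dose test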;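 also: His-tagged Mcl-1 with rhodamine Noxa BH3 peptide and terbium anti-His antibody; 0% = Mcl-1 plus Noxa peptide wells and 100% = peptide-only wells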
14-3-3 Bad inh: disrupts binding of bovine 14-3-3 zeta to phospho-Bad peptide; TR-FRET 14-3-3zeta/Dy647-pBad peptide displacement, 1 h; inhibition, % at 21.7 µM; 220,000 tested, 0.71% active;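 active = inhibition above about 70%, limit read from the data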;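 also: 0% = full 14-3-3 plus peptide FRET controls and 100% = background without 14-3-3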
The depositor's hits bear a star; nt = not tested or not shown. Most compounds without a hit are left out; they make up all but 3.2% or so of the library.

SMILES	Mcl1-Bid inh	NCF1 inh	Mcl-1 Bim block	Mcl1-Noxa inh	14-3-3 Bad inh
COc1ccc(Oc2nc(SC)nc3ccsc23)cc1	4.3	40.6*	-2.0	-16.3	-5.8
O=C1CN2CCC1C/C2=C\c1ccnc2c(Cl)cccc12 (centres undefined)	9.7	-4.5	nt	-7.5	6.6
COc1ccc(CCNc2nc(-c3cccnc3)cs2)cc1OC	90.2*	-8.5	-5.0	11.0	-15.4
COc1ccc(-n2c(N)c(C(=O)NCc3ccco3)c3nc4ccccc4nc32)cc1	-11.5	-33.4	3.0	57.9*	5.7
O=C(COC(=O)c1ccccc1Br)NCCC1=CCCCC1	-24.8	-22.1	1.0	18.5	1.6
CCOc1ccc2c(c1)nc(SCC(=O)c1cccs1)n2C	-38.9	-4.4	-4.0	10.8	72.7*
O=C(NC(=S)Nc1ccc(S(=O)(=O)N2CCCCC2)cc1)c1cccs1	96.4*	-1.9	0.0	0.6	-0.7
Nc1c(S(=O)(=O)c2cccc(Cl)c2)c2nc3ccccc3nc2n1/N=C/c1ccc(O)c(O)c1	-12.1	-85.9	13.0	63.5*	12.1
COc1ccc(C(=O)CCC(=O)Nc2cccnc2)cc1	-13.2	0.0	-26.0	-0.9	-5.5
O=C(O)CC(C(=O)O)N1C(=O)/C(=C/c2ccc(-c3nc4ccccc4s3)o2)SC1=S (centres undefined)	-18.6	-34.0	3.0	5.4	12.9
O=C(O)c1ccccc1Nc1ccc([N+](=O)[O-])cc1C(=O)O	0.8	-6.4	nt	24.5	4.9
CC1CCN(CCCNC(=O)c2ccc(CS(=O)(=O)Cc3ccccc3F)o2)CC1	-18.8	-43.0	-6.0	8.3	-6.2
Nc1cc(-c2nn[nH]n2)ccc1F	-29.0	5.3	-1.0	34.5	71.8*
O=C1CN(C(=O)c2cc([N+](=O)[O-])ccc2Cl)C(c2ccc(F)cc2)c2cc(F)ccc2N1 (centres undefined)	8.6	2.6	-7.0	0.6	35.1
COc1cc(NC(=O)C/C(C)=N/NC(=O)c2cccs2)c(OC)cc1Cl	-49.0	4.2	-6.0	-8.7	-5.6
CCN(C(=O)COC(=O)c1cccnc1Nc1ccccc1F)C1CCS(=O)(=O)C1 (centres undefined)	-5.1	-6.6	-6.0	7.9	6.6
COc1cc(NCCC(=O)c2cccs2)c(OC)cc1Cl	-28.4	7.9	-1.0	86.4*	0.4
COc1ccc(OC)c2c1C(=O)c1ccccc1C2=O	-20.2	36.1*	1.0	15.0	4.2
CC(C)N1CCc2c(sc(NC(=O)c3cc4cc([N+](=O)[O-])ccc4s3)c2C(N)=O)C1	35.1	19.1	1.0	76.3*	95.5*
O=C(Cc1ccc(Cl)cc1)Nc1ccc(N2CCCC2)cc1	-24.4	-34.0	-4.0	-5.9	1.6
O=C(CC1Nc2cccc3cccc(c23)NC1=O)Nc1ccccc1 (centres undefined)	-48.4	-10.8	-4.0	54.0*	2.0
Cc1ccc(NC(=O)c2ccc(Cl)c(N3C(=O)C=CC3=O)c2)cc1	29.2	15.8	-8.0	57.4*	0.5
Cc1nc(COC(=O)c2ccc(CO)cc2)cs1	-23.6	-6.1	-2.0	4.2	4.7
COc1cc(C#CC#CCN2CCCCC2)ccc1O	8.3	-7.7	-1.0	50.9*	67.1
Cc1ccc(S(=O)(=O)N2CCCCC2)cc1C(=O)Nc1ccc(S(=O)(=O)Nc2ncccn2)cc1	-1.9	-1.6	nt	21.0	11.1
SMILES	Mcl1-Bid inh	NCF1 inh	Mcl-1 Bim block	Mcl1-Noxa inh	14-3-3 Bad inh
CC(C)Cc1nc2sc3c(=O)n(N)cnc3c2c2c1COC(C)(C)C2	1.9	-7.8	-7.0	-5.4	0.0
CC1CCCN(Cc2c(O)ccc3c2O/C(=C\c2ccco2)C3=O)C1 (centres undefined)	-3.9	-41.3	0.0	58.1*	-0.8
CC(C)N1CCC(N2CCN(CC#Cc3ccccc3)CC2CCO)CC1 (centres undefined)	-72.0	3.2	0.0	-0.1	-2.5
COc1cc(C)c(CNc2cccc(C)c2)cc1C	29.2	-1.9	1.0	21.9	72.9*
C=CCc1cc(C)ccc1OCC(O)CN1CCN(c2ccccc2)CC1 (centres undefined)	-16.4	-4.1	2.0	13.8	70.5*
Cc1occc1C(=O)NNC(=S)NCc1ccccc1	-67.2	-2.7	60.0*	21.8	0.0
CCOc1cc(S(=O)(=O)NCc2ccncc2)c(C)cc1C	-38.4	-4.7	3.0	16.7	-3.6
CCOC(=O)C1=C(c2ccccc2)NC(=O)NC1c1ccc(OC)cc1 (centres undefined)	0.8	4.1	2.0	27.1	4.3
COCC(C)NC(=O)c1cc2cccc([N+](=O)[O-])c2[nH]1 (centres undefined)	-12.4	-2.4	nt	-8.4	-6.6
